Bioassay records (PubChem)
JMJD2A Tudor: inhibitors of human JMJD2A Tudor domain; hit rate 4.4% among 390,000; O75164; Potency, µM (highest dose often 114 µM), for inactives: top-dose activity change, negative = inhibition, most hits filed as inhibitors; AlphaScreen JMJD2A-Tudor / H3K4me3 peptide binding; note: % is set by controls: 0 for no effect and ±100 for the full control effect; nearly all actives have a fitted effect of over 50% in size
HP1b binding inh: blocks HP1-beta chromodomain binding to methylated histone tails | P83916 | AlphaScreen HP1-beta / biotin-H3K9me3 peptide binding | hit rate 0.56% among 390,000 | Potency, µM (highest dose often 114 µM), inactives show at the top dose activity change, negative = inhibition, usual class: inhibitors; note: nearly all actives have a fitted effect of over 70% in size
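HP1-beta protein (50 nM final) preincubated 30 min at room temperature with biotinylated H3(1-18)K9me3 peptide (50 nM) in PBS pH 7.4, 0.01% Tween-20, then compound added for 30 min. AlphaScreen streptavidin donor/nickel chelate acceptor beads (10 ug/mL final), 30 min dark, luminescence read.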
Sfp PPTase inh: blocks B. subtilis Sfp PPTase activity; Q9F4F7; Biochemical Sfp PPTase activity, qHTS; Potency, µM, for the others: largest response in the series, negative = inhibition, usual class: inhibitors; hit rate 3.5% among 310,000; AID 1490;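 note: the enzyme is Sfp with the accession as filed and its product quenches rhodamine fluorescence; 0% = enzyme reaction without inhibitor and -100% = no enzyme wells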
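Fluorescence-quenching assay with 15 nM Sfp, 5 uM rhodamine-CoA and 12.5 uM BHQ-2-labelled ybbR peptide in pH 7.6 Hepes/MgCl2 buffer. Enzyme was pre-incubated with compound for 15 min at room temperature. Rate was taken from the 30-min fluorescence change (525/598 nm).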
BAZ2B block: blocks human BAZ2B; AlphaScreen BAZ2B-H3K14Ac peptide displacement; hit rate 4.4% among 360,000; Potency, µM (series often up to 114 µM), inactives show top-dose activity change, negative = inhibition, most hits filed as inhibitors; note: % is set by controls: 0 for no effect and ±100 for the full control effect; nearly all actives have a fitted effect of over 60% in size
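AlphaScreen displacement: compounds (up to 110uM) incubated 30 min at room temperature with a preformed 50 nM BAZ2B/50 nM biotinylated H3K14Ac peptide complex in PBS pH 7.4 with Tween-20. Donor and acceptor beads at 10 ug/mL final added, 20 min light-protected before reading.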
PLK1 PBD inh: blocks phosphopeptide binding to human PLK1 polo-box domain. P53350. Plk1 PBD binding of FITC phosphopeptide, fluorescence polarization. Potency, µM, for the others: max response, negative = inhibition, most hits filed as inhibitors. hit rate 2.8% among 360,000. AID 720504; note: series mostly up to about 57 µM; % is set by controls: 0 for no effect and ±100 for the full control effect; nearly all actives have a fitted effect of over 65% in size
G9a inh: blocks human histone lysine methyltransferase G9a. Q96KQ7. G9a H3K9 monomethylation, AlphaScreen, 2 h. Potency, µM (titrated, usually from 102 µM), inactives show at the top dose activity, negative = inhibition, most hits filed as inhibitors. hit rate 8.8% among 350,000; note: % is set by controls: 0 for no effect and ±100 for the full control effect; nearly all actives have a fitted effect of over 75% in size
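Using a bead-based AlphaScreen, monomethylated H3K9 product from 2 h room-temperature reactions (G9a 20 nM, peptide 500 nM, SAM 20 uM) was detected with 0.5 ug/mL rabbit anti-H3K9me1 antibody.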
* hit, by the source's call; ? = inconclusive; . = no result given; [ ] = dose if it differs, or a comment. A selection: hits, their analogues and other compounds. The true share with any hit is near 12%. Calls come from the whole dose curve; as a rule, active = well fitted curve in the direction sought with a large enough effect; inconclusive = small, poorly fitted or top-dose-only effect, or another doubt; inactive = no such curve, though single readings can be large; an effect the other way counts as inactive or inconclusive. Potency is the fitted concentration of half-maximal effect.

SMILES	JMJD2A Tudor	HP1b binding inh	Sfp PPTase inh	BAZ2B block	PLK1 PBD inh	G9a inh
N#CC(C#N)=NNc1ccc(S(=O)(=O)N2CCCC2)cc1	?	?	-5%	?	-10%	?
CCOc1ccc(N2C(=O)/C(=C/c3ccco3)C(=O)NC2=S)cc1	0.79µM*	1.6µM*	35µM*	28µM*	1.3µM*	16%[0.501 µM]
CC(=O)OO	.	.	15%	.	.	26%[59 µM]
CN1CCN(c2ccccc2NC(=O)c2ccc(-c3ccc(Cl)c(Cl)c3)o2)CC1	50µM*	-2%	7%	-7%	4%	49%
O=C(Cc1ccccc1)Oc1coc(CSc2ncccn2)cc1=O	14µM*	18%	1%	.	-8%	-7%
CCOC(=O)C1CCN(/C=C2/C(=O)NC(=S)N(c3cccc(OC)c3)C2=O)CC1	-9%	35%	0%	-3%	-13%	22µM*
N#CC(C#N)=NNc1ccc(OC(F)(F)F)cc1	.	.	?	.	.	10µM*
[S]=[Sb][S][Sb]=[S]	.	.	28%	.	.	-28%[12.7 µM]
O=C(CSc1ccc(-c2ccco2)nn1)Nc1ccccc1	-25%	2%	32µM*	-15%	-25%	20µM*
COC(=O)C1=C(c2ccc(OCc3ccccc3)cc2)C[C@@H]2CC[C@H]1N2C(=O)NCc1ccc(N(C)C)cc1	?	42%	.	8.9µM*	-10%	9%[2.33 µM]
CCN(CC)CCN=Cc1c(O)n(Cc2ccco2)c(=O)[nH]c1=O	-9%	-12%	-1%	-5%	-9%	.
COc1ccccc1CN1CC[C@@]2(CCCN(C(=O)Oc3ccccc3)C2)C1	.	.	-2%	.	.	6%[12.7 µM]
CCN1CCN(Cc2ccccc2C)CC1	-19%	20%	7%	6%	-7%	3%[12.7 µM]
CC(O)CN(CCN(CC(C)O)CC(C)O)CC(C)O (stereo not given)	.	.	79µM*	.	.	8%[12.7 µM]
CCN(CC)P(=S)(c1c(C)nc2ccccn12)c1c(C)nc2ccccn12	-12%	-25%	50µM*	-4%	5.3µM*	14µM*
COC(=O)c1ccc(NS(=O)(=O)NC(=O)c2cn(C)c3ccccc23)cc1	-13%	12%[57 µM]	23%	?	4%	79µM*
Cc1cc(N2C(=O)CC(N3CCC(n4c(=O)[nH]c5ccccc54)CC3)C2=O)no1 (stereo not given)	-18%[11.4 µM]	-4%	?	0%	27µM*	?
CCCCC(=O)N/N=C/c1c(O)n(CCCC)c(=S)[nH]c1=O	-26%	19%	20%	71µM*	-1%	20%
N.N.N.N.N.N.N.N.N.N.N.N.N.N.O.O.[Cl-].[Cl-].[Cl-].[Cl-].[Cl-].[Cl-].[Ru].[Ru].[Ru]	.	.	.	.	.	3.2µM*
Cc1cccc(OCC(=O)N2CCN(Cc3ccc4c(c3)OCO4)CC2)c1	?	?	-28%	50µM*	-9%	10µM*
CCOC(=O)c1ccc(NC(=O)C2C3C=CC(O3)C2C(=O)O)cc1 (stereo not given)	.	.	1%	-3%	.	35µM*
Cc1ccc(-n2nc3c(=O)n(CC(=O)Nc4ccccc4F)nc(C)c3c2C)c(C)c1	-15%	40%	.	-2%	.	-5%[59 µM]
O=c1[nH]c(=S)n(-c2ccccc2F)c(O)c1C=NCc1ccco1	-23%	17%	-10%	-6%	-17%	18%[59 µM]
CC(=O)OCOCC(=O)OCO[P+](=O)C(OCOC(C)=O)c1cc([N+](=O)[O-])ccc1Oc1ccc(Br)cc1 (stereo not given)	.	.	18%	.	.	14%[59 µM]
CN1C(=O)C(=Cc2sc(=O)n(-c3ccccc3)c2N2CCCCC2)C(=O)N(C)C1=O	-18%	23%	-11%	?	17%	50µM*
SMILES	JMJD2A Tudor	HP1b binding inh	Sfp PPTase inh	BAZ2B block	PLK1 PBD inh	G9a inh
CCCC[C@@H](C)[C@@H](OC(=O)C[C@@H](CC(=O)O)C(=O)O)[C@H](C[C@@H](C)C[C@H](O)CCCC[C@@H](O)C[C@H](O)[C@H](C)N)OC(=O)C[C@H](CC(=O)O)C(=O)O	.	.	33%	.	.	18%[59 µM]
COc1ccc(OC)c(C2=NS(=O)(=O)N(C)C(C(=O)N3CCC4(CC3)OCCO4)=C2)c1	?	0%	16%	-22%	30µM*	-1%
COc1cc(N2CCOCC2)ccc1/C=C1\C(=O)NC(=O)N(C2CCCCC2)C1=O	-15%	13%	10%	-37%	?	?
CC(C)n1c(=O)c(C=Nc2cccc([N+](=O)[O-])c2)c(O)n(CCc2ccccc2)c1=O	?	-7%	-4%	?	6%	10µM*
CCOC(=O)C1CCN(C=C2C(=O)N(C)C(=S)N(C)C2=O)CC1	-30%	33%	-4%	6%	-2%	-4%[59 µM]
O=c1[nH]c(=O)n(-c2cccc3ccccc23)c(O)c1C=NCCCn1ccnc1	-6%	30%	15%	56µM*	-8%	-7%
COc1ccc(N(C)C(=O)Cn2c(=O)oc3ccccc32)c(OC)c1	0%	?	5%	-2%	-10%	45µM*
N#Cc1cc2c(nc1SCC(=O)Nc1ccc(OC(F)(F)F)cc1)C1CCN2CC1	0%	29%	.	-4%	.	-4%[59 µM]
Cc1ccc(CN2CCN(CC(=O)N3CCC4(CC3)OCCO4)C2=O)cc1	-25%[11.4 µM]	-12%	2%	7%	30µM*	?
COc1cccc(CNC(=O)c2cccc(S(=O)(=O)N3CCN(C)CC3)c2)c1	-10%	-1%	13%	-9%	-6%	40µM*
CCCCC(=O)N/N=C/c1c(O)n(Cc2ccco2)c(=O)[nH]c1=O	?	40%	-24%	50µM*	-28%	?
N#Cc1ccc(CN2CC[C@@]3(CCCNC3)C2)cc1	.	.	5%	.	.	-10%[12.7 µM]
O=c1c2ccccc2nc(-c2ccco2)n1-c1ccc(Br)cc1	-3%	19%	7%	-11%	0%	8%
COC(=O)C1=C(c2ccc(F)cc2OCc2ccccc2)C[C@@H]2CC[C@H]1N2C(=O)NCc1cccc(F)c1	?	7%	.	2%	21µM*	4%[0.501 µM]
C/C=C(\C)C(=O)OC1C(C)=C2C(C1OC(=O)CCCCC)C(C)(OC(C)=O)CC(OC(=O)CCC)C1(O)C2OC(=O)C1(C)O (stereo not given)	.	.	28%	56µM*	.	?
COc1ccc(Cl)cc1NC(=O)CCn1c(=O)oc2ccccc21	10%	32%[57 µM]	13%	-1%	?	50%
CCCCC(=O)N/N=C/c1c(O)n(C2CC2)c(=S)[nH]c1=O	-8%	38%	13%	?	0%	6%[59 µM]
